Pol eta inh: qHTS for Inhibitors of Polymerase Eta; DNA polymerase eta (Homo sapiens), Q9Y253; recombinant Pol eta, fluorescent DNA replication assay; Potency, µM (series often up to 114 µM), for the others: at the highest dose activity change, negative = inhibition, usual class: inhibitors; 390,000 tested, 1.2% active; AID 588591, 2011; also: potency is read from the fitted curve at half-maximal effect; % is scaled to controls: 0 for no effect and ±100 for the full control effect
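Pol eta (10 nM) was preincubated with compounds for 15 min at room temperature, after which fluorescent replication substrate (50 nM final) was added to start the reaction. Fluorescence was read kinetically at 0 and 10 min.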
PI5P4Ka inh: qHTS for Inhibitors of phosphatidylinositol 5-phosphate 4-kinase (PI5P4K); Phosphatidylinositol 5-phosphate 4-kinase type-2 alpha (Homo sapiens), P48426; PI5P4Kalpha enzyme, ADP-Glo luminescence, 60 min; hits give low values; max response, %; 330,000 tested, 1.2% active; AID 652105, 2013; active = max response of -50% or lower; inconclusive = between -30% and -50%; inactive = -30% or higher; also: value at the top dose of about 77 µM; % is scaled to controls: 0 for no effect and ±100 for the full control effect
Target sequence (P48426 whole entry, looked up): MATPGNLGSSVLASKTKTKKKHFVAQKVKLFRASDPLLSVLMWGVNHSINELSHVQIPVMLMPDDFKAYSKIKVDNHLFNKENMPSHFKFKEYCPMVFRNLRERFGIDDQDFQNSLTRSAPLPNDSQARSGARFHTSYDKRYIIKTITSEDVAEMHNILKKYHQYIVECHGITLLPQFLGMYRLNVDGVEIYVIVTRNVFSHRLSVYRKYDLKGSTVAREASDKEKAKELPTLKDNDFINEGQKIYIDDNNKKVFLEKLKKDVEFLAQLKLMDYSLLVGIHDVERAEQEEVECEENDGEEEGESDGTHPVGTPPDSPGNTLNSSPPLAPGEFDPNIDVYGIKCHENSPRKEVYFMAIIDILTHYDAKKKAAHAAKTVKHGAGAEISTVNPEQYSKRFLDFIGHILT
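Controls without substrate or without enzyme flank wells where PI5P4Kalpha converts substrate using 5 microM ATP (final). Incubation lasts 60 minutes at room temperature; ADP formed is read by ADP-Glo luminescence.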
POLB inh: qHTS Assay for Inhibitors of DNA Polymerase Beta | Potency, µM (series often up to 114 µM), inactives show top-dose activity change, negative = inhibition, hits mostly inhibitors | 340,000 tested, 1.3% active | Pol beta primer extension/strand displacement, fluorescence kinetic; also: potency is read from the fitted curve at half-maximal effect; % is scaled to controls: 0 for no effect and ±100 for the full control effect
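Kinetic readout of DNA synthesis with strand displacement by Pol beta. Compound and 10 nM enzyme sit 15 min at room temperature; 50 nM substrate starts the reaction, read immediately and at 10 min.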
POLI inh: qHTS for Inhibitors of Polymerase Iota | DNA polymerase iota (Homo sapiens), Q9UNA4 | Pol iota fluorescent replication assay, 10 min | Potency, µM (series often up to 115 µM), without a hit: at the highest dose activity, negative = inhibition, most hits filed as inhibitors | 390,000 tested, 1% active | AID 588590, 2011; also: potency is read from the fitted curve at half-maximal effect
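Pol iota at 10 nM preincubated 15 min with compounds at room temperature; reaction started with fluorescent substrate, 50 nM final. Fluorescence read kinetically at 0 and 10 min; buffer-only wells as negative control.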
WRN helicase inh: qHTS for Inhibitors of WRN Helicase. Potency, µM (doses to about 114 µM), for inactives: top-dose activity change, negative = inhibition, hits mostly inhibitors. WRN helicase unwinding, fluorescent forked duplex, kinetic. Bifunctional 3'-5' exonuclease/ATP-dependent helicase WRN (Homo sapiens), Q14191. 360,000 tested, 0.46% active; also: potency is read from the fitted curve at half-maximal effect; % is scaled to controls: 0 for no effect and ±100 for the full control effect; nearly all actives have a fitted effect of over 55% in size
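Kinetic fluorescence helicase assay: unwinding of a quenched forked DNA duplex (100 nM final) with 2 mM ATP final raises red fluorescence (525/598 nm). Compounds sat 15 min at room temperature with 20 nM WRN beforehand.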
POLK inh: qHTS for Inhibitors of Polymerase Kappa; purified Pol kappa, fluorescent DNA synthesis assay, 10 min; Potency, µM (titrated, usually from 107 µM), for the others: top-dose activity, negative = inhibition, hits mostly inhibitors; 400,000 tested, 0.53% active; also: potency is read from the fitted curve at half-maximal effect; % is scaled to controls: 0 for no effect and ±100 for the full control effect
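Here, compound and 10 nM enzyme are combined for 15 min at room temperature; adding 50 nM substrate (final) starts DNA synthesis, tracked by fluorescence at 0 and 10 min against buffer-only wells.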
Active calls of the source: *; ? = inconclusive; . = no result shown; [ ] = another dose, or the depositor's remark. Shown are actives, neighbours in structure and some others; about 2.8% of the full set was active somewhere. Unless noted, calls follow the shape of the dose curve; as a rule, active = well fitted curve in the direction sought with a large enough effect; inconclusive = small, poorly fitted or top-dose-only effect, or another doubt; inactive = no such curve, though single readings can be large; an effect the other way counts as inactive or inconclusive.

SMILES	Pol eta inh	PI5P4Ka inh	POLB inh	POLI inh	WRN helicase inh	POLK inh
O=[N+]([O-])c1ccc(C=NNC(=S)Nc2ccc(F)cc2)cc1	-13%	0	.	17%	-2%	6%
Cc1cc2cc(CNC(=O)c3ccc(C)c([N+](=O)[O-])c3)ccc2[nH]1	-9%	1	?	-24%	-11%	-7%
CCOC(=O)c1ccc(NC(=O)CC2Nc3cccc4cccc(c34)NC2=O)cc1 (centres undefined)	-20%	.	-3%	3.5µM*	.	14µM*
NS(=O)(=O)c1ccc(CCNC(=O)c2cc(-c3ccco3)nc3ccccc23)cc1	?	?	.	-20%	-11%	-20%
O=C(Cc1ccccc1)N/N=C/c1ccc(OC(=O)/C=C\c2ccco2)cc1	-16%	0	-27%	?	-11%	?
O=C1NC(=S)NC(=O)C1=Cc1ccccc1C(=O)O	?	-73*	.	?	-19%	-6%
COc1ccc(-c2nc3ccc(C)cn3c2NCc2ccccc2)cc1SC1CCCCC1	45µM*	-16	.	22µM*	11%	10%
Cc1nc2ccccc2nc1-c1csc(-c2ccccc2)n1	.	.	.	-16%	.	-5%
COc1ccc(O)c(/C=N/NC(=O)c2ccc(N3CCCC3=O)cc2)c1	-11%	3	10µM*	?	-16%	-45%
CCCc1cc2c(OC(=O)CC)c(-c3ccc(C(=O)OCC)o3)c(=O)oc2cc1OC	?	-65*	2%	38%	?	-10%
Ic1ccc(Nc2nc(NCCN3CCOCC3)nc(N3CCOCC3)n2)cc1	.	.	.	3%	.	-2%
COc1cc(S(=O)(=O)NCCc2c(C)[nH]c3ccccc23)c(C)cc1C	-20%	.	2%	?	.	-11%
CSc1ccc(CCNC(=O)CN2C(=O)COc3ccc(S(=O)(=O)N4CCCC4)cc32)cc1	-10%	.	-22%	-3%	.	-17%
Cc1ccc(SCC(=O)Nc2ccc(-c3nnc(-c4ccco4)o3)cc2)cc1	?	-4	50µM*	-10%	-28%	?
COC/C=C/C1=CC2=CC(=O)C(C)(OC(=O)c3cnc4ccccc4n3)C(=O)C2=CN1c1ccccc1 (centres undefined)	25µM*	-69*	?	?	-19%[57.1 µM]	79µM*
Cc1ccc(NC(=O)c2ccccc2OCC(=O)Nc2cccc(Cl)c2C)nc1	.	.	0%	.	.	.
O=C(CCC1CCCN(C(=O)c2ccc3cc[nH]c3c2)C1)N1CCN(c2ccccn2)CC1 (centres undefined)	-6%	0	40µM*	-4%	-1%	8%
Oc1ccc(/C=N/Nc2cc(N3CCCC3)nc(N3CCCC3)n2)cc1	-6%	.	32%	3.5µM*	-6%[11.6 µM]	-6%
COc1ccc(CCn2c(=N)c(C(=O)NCc3ccco3)cc3c(=O)n4ccccc4nc32)cc1OC	45µM*	-2	.	16µM*	-22%	?
Cc1cc2sc3ccccc3c(=O)c2c(C)c1O	-17%	2	50µM*	?	-12%	-12%
Cc1[nH][nH]c(=O)c1C(c1c(C)[nH][nH]c1=O)c1cn(Cc2ccccc2Cl)c2ccccc12	?	-27	-15%	5.6µM*	-32%	-15%
O=C1CCc2cc(S(=O)(=O)NC3CCCCC3)cc3c2N1CC3	?	-7	.	50µM*	-20%	-1%
CC[C@]12c3[nH]c4ccccc4c3CCN1C(=O)C(CC(=O)NCc1ccco1)C[C@@H]2C(=O)N1CCN(C(=O)c2ccco2)CC1 (some centres undefined)	1%	0	.	27%	-4%	-14%
CNC(=O)COc1ccc(Nc2nnc(-c3ccc(C)c(S(N)(=O)=O)c3)c3ccccc23)cc1	40µM*	12	3%	126%	-10%[11.6 µM]	-9%
COc1ccc(CN(C)CC(=O)Nc2sc3c(c2C#N)CCC3)c(OC)c1	-26%	14	20µM*	32%	0%[57.1 µM]	-13%
SMILES	Pol eta inh	PI5P4Ka inh	POLB inh	POLI inh	WRN helicase inh	POLK inh
CC1=C(c2ccc(C)c(C)c2)S(=O)(=O)N=C1N1CCC(C(=O)Nc2cccc(F)c2)CC1	.	.	20µM*	?	.	-15%
Cc1cc(C)c2c(NC(=O)c3ccccc3)c(C(=O)Nc3ccc(F)cc3)sc2n1	5%	.	6%	1%	.	-9%[60.1 µM]
CC(=O)OCCCNc1cc(SCc2ccco2)c2nonc2c1[N+](=O)[O-]	22µM*	-51*	14µM*	3.2µM*	22µM*	13µM*
Cc1ccc(Cn2c(C(C)Nc3nc(-c4ccc(F)cc4)cs3)nc3cc(C(=O)NCCCO)ccc32)cc1 (centres undefined)	-22%	14	.	?	3%	1%
O=C(c1ccc(COc2ccc(F)cc2)o1)n1cc(Br)cn1	79µM*	.	22µM*	?	?	-34%
O=C1C2CC=C(Cl)CC2C(=O)N1c1ncn[nH]1 (centres undefined)	22µM*	-3	28µM*	?	-14%[57.1 µM]	-3%
CCOc1ccccc1C(=O)N(Cc1ccco1)Cc1ccco1	-9%	.	11%	?	.	10%
Cc1ccc(OCC(=O)Nc2ccc(C(=O)Nc3ccccc3C(=O)O)cc2)cc1C	?	-27	.	.	-1%	.
CCCCn1c(NC(C)=O)c(C#N)c2nc3ccccc3nc21	15%	0	18%	?	-17%	-11%
O=C1NC2CCCCC2C(=O)N1OS(=O)(=O)c1ccccc1 (centres undefined)	-10%	-20	.	?	50µM*	-6%
Nc1cc(-c2nn[nH]n2)ccc1F	11µM*	?	-27%	?	-17%[57.1 µM]	?
COc1ccc(C(=O)N[C@H](C(=O)Nc2sccc2C(N)=O)C(C)C)cc1	12%	5	-18%	31%	-6%	-13%
N#Cc1cnc2sc3ccccc3n2c1=N	-7%	-61*	-15%	43%	-17%	-28%
Cc1ccc(C2C(C#N)=C(N)SC(N)=C2C#N)cc1	-5%	-85*	0%	3%	-29%	-10%
C[C@]12CCC(=O)C=C1C=C[C@@H]1[C@@H]2CC[C@@]2(C)[C@H]1CC[C@@]21CCC(=O)O1	1%	-2	7%	-23%	7%	-38%
O=[N+]([O-])c1cc([N+](=O)[O-])c(Oc2cc(Cl)ccc2Cl)cc1NC1CCCCCCC1	3%	-1	11%	-30%	-1%	-5%
O=C(O)c1cc(NN=Nc2cccc(S(=O)(=O)O)c2)cc([N+](=O)[O-])c1	-10%	-55*	5%	8%	-1%	-7%
Cc1cc(C)cc(N(CC(=O)NCc2ccccc2Cl)S(=O)(=O)c2c(C)noc2C)c1	-18%	.	19%	12%	.	4%
COc1cc(-c2ccc(N=Nc3ccc4c(S(=O)(=O)O)cc(S(=O)(=O)O)c(N)c4c3O)c(OC)c2)ccc1N=Nc1ccc2c(S(=O)(=O)O)cc(S(=O)(=O)O)c(N)c2c1O	.	.	.	.	.	0.25µM*
CCOc1ccc(CCNC(=O)CCCn2nc(C)c3sc4ccccc4c3c2=O)cc1	-5%	.	-26%	17%	.	-17%
O=C(/C=C/c1ccc(N2CCC(c3ccccc3)=N2)cc1)c1ccccc1	-15%	-5	0%	?	50µM*	-15%
O=C(O)c1cccc(NS(=O)(=O)c2ccc3c(c2)C(=O)c2ccccc2C3=O)c1	-27%	-5	?	2%	-21%	-2%

Source: PubChem
